Test results taken from the OligoGym collection.

molecular target: FKTN; assay: pooled miR-30 sensor sort-seq; sequence = guide strand; details: shRNA
Note: reference of the scale not given here.

Sequence	sensor-assay potency score (higher = more potent)
TTCCAAGCTGTCTTCTACCTTC	-0.104
TATCAGATTTGTAATCTTGTAT	0.319
TGCATTGTGAAGTAGAGCCATG	-1.03
TTTCCTGTCAATGTGTTCTTTA	-0.407
TAGTACAACTGAAACAGCAGAA	0.161
TTTGCAGATATAGTGCAGGGGG	-0.241
TTTTAAACAGTTATCTACCTTT	0.405
TTTTACATCATCTTTTCCCTGG	0.348
TTGACTTGTTCAAAGTTCTTAT	-0.62
TTTAAGTCTCAAGTGGCCGTGC	0.148
TAAATAGTGCTTGTAGTAGTAC	-0.0376
ATTTTGACAAACCAGCTCCATT	-1.46
TAAACCTAGAGTGTGGTACTTC	0.175
TTGCATTGTCGATACCATCCTA	-0.0659
TCCATCAACAGTAACTTGCTGT	-0.268
ATGTCTACAAACTCAGTCCAGC	-1.47
TTTGACTTGTTCAAAGTTCTTA	0.733
TTGTTTAATGTTTTCGCTGCTA	0.0989
TACTTCTTCTACAAAGTGCATT	-0.78

molecular target: FLG; assay: as above; details: shRNA

Sequence	sensor-assay potency score (higher = more potent)
TTTACTTGAGTTATGATGGTTT	0.102
ATTGTAACTAACACTTCCGTGC	0.359
TTTTTTTGAATATTGCTTGAAA	-0.0278
TTGTCTGCTTGCACTTCTGGAT	-0.517
TTGATTGTTCCTCATTACGTGT	-0.377
TAATCTGCACTACCATAGCTGC	-1.29
TTTGTCTGCTTGCACTTCTGGA	-0.568
TATGAGTAGGTGAATATCCTTT	-0.066
TAATCTAGTATTTTCAGTCTTG	0.133
TTGTCTGCTGACACTTCTGGAT	-0.488
TTTCTCTGCTTGCACTTCTGGA	-0.359
TAGAGTCTGACTGTACAGGTGA	0.79
TTGTTCTGCTTGCACTTCTGGA	-0.702
TCTATTGTTTCTTCTTTCCAGA	-0.556
TAGACTCATAATATGCTTGAGC	-0.577
TTCAGAACTAGATTCATGCCTT	0.702
TAGAATGGCCACATAAACCTGG	0.301
TTTCATAATCATATACTCCTTC	0.805
TTCTAATAGACTATCAGTGGTG	-0.268
TTTTGAGTCATTCTTCCTGTAT	-0.417
TTTATCATGATGACTGTGCTTT	0.582
